We go through 55 sequences from publication PMC7819943, “Rice protein-binding microarrays: a tool to detect cis-acting elements near promoter regions in rice”.

In all, about 39,000 sequences were measured (“fluorescence intensity (a.u.)”: median about 4,300, highest 2% from about 39,000 on). This excerpt belongs to a sample that is enriched for the highest values.

In this test the target is T1, OsSMF1 (Oryza sativa, UniProt Q6ZLB0 1-436).
T1 sequence: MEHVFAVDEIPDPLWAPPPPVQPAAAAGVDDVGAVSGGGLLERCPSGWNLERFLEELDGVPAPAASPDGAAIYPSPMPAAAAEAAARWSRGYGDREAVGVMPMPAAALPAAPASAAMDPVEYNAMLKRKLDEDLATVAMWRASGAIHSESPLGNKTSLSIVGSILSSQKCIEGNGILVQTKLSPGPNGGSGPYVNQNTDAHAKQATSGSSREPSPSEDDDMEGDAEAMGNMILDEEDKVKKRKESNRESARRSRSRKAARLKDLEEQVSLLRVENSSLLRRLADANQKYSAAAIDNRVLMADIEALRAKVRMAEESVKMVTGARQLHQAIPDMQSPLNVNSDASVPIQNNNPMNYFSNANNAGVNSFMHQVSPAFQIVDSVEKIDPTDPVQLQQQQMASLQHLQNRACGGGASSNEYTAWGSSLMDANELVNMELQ
The test is described as follows: protein-binding microarray (RPBM); PBS, 2% BSA, 51.3 ng/ul salmon testes DNA, 50 uM zinc acetate, 200 nM TF, 25 C, 1 h; high values mean tight binding. The settings on record: protein: recombinant; tags: N-terminal polyhistidine and DsRed monomer fusion (pET32a); chain copies: 2; label: CyDye5-dUTP incorporated in the synthesized complementary strand; 3' TTTTT single-stranded linker to array surface; dsDNA, one strand shown. The method in brief:
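Per-feature fluorescence intensity (arbitrary units), read on an Axon 4000B scanner, is the binding signal. Transcription factors carrying an N-terminal polyhistidine tag and DsRed fusion were expressed in E. coli BL21-CodonPlus and purified on Ni–NTA. A custom Agilent array, made double-stranded by primer extension with Cy5-dUTP and blocked with 2% BSA, was incubated with 200 nM protein in PBS, 2% BSA, salmon testes DNA and 50 µM zinc acetate at 25 °C for 1 h and then washed.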
As to “ACACTGTTCACCATGATCCACGTATATATGTGACGAAAATCGGAGTCACCTAGTGCAG”, the binding signal was 4560 fluorescence intensity (a.u.).

“ATGGCTGTTGATTTTAATAGTGCAGGAGTGGTTTATAGCTCGGAGTCACCTAGTGCAG”: the binding signal is 4220 fluorescence intensity (a.u.).

In the case of “TCGCCCGCGCCCACTGACACGTGGGGCCCGGCACGTGGGCCGGAGTCACCTAGTGCAG”, the binding signal was 11500 fluorescence intensity (a.u.).

Take “GCCACGTGGGATGAAGCCTAAGTCAACATCGCCACGTCAGCGGAGTCACCTAGTGCAG”: the binding signal is 43200 fluorescence intensity (a.u.).

Consider “AGAGAAAGGAAGGGAAGAGAGAGGGTGATGACGTGGCGACCGGAGTCACCTAGTGCAG”, for which the binding signal was 35600 fluorescence intensity (a.u.).

As to “TGTGGTTGGTGTCGATTTGGAATGGGGTGAAATGGACTGGCGGAGTCACCTAGTGCAG”, the binding signal was 3260 fluorescence intensity (a.u.).

“TAAACGCAAATTCTATATCACAACCACGTAAGTTTAGTAGCGGAGTCACCTAGTGCAG”: the binding signal was 3870 fluorescence intensity (a.u.).

With “TGTCAATAATGCATCCTGCAGCTAACATCAAATGACATGGCGGAGTCACCTAGTGCAG”, the binding signal was 3150 fluorescence intensity (a.u.).

Turning to “GGTAATGGGAGAGGCTGATGTGGCGTGAAATCTCTTGCGTCGGAGTCACCTAGTGCAG”, the binding signal was 16800 fluorescence intensity (a.u.).

Take “GGTAATAGTGTCAACATATTGCATTAAGATGATTGCAGTGCGGAGTCACCTAGTGCAG”: the binding signal was 24300 fluorescence intensity (a.u.).

On to “TCCCACTCGATTTGGGAGAAAATACAGGGATTAAACTCTGCGGAGTCACCTAGTGCAG”, for which the binding signal was 3550 fluorescence intensity (a.u.).

With “TGCATAAGGATAATCCGGTCGTCAGCAAACAATGCATTCACGGAGTCACCTAGTGCAG”, the binding signal was 3450 fluorescence intensity (a.u.).

Regarding “AACGTGCCACTTTACCTGACGTGATGAAACAATATTATCACGGAGTCACCTAGTGCAG”, the binding signal was 3320 fluorescence intensity (a.u.).

As for “GTACATCAAACATTATCAATATCGGACACATAATCCATTGCGGAGTCACCTAGTGCAG”, the binding signal was 3850 fluorescence intensity (a.u.).

For “TATAGTTGTGTACTAGTGTCACTCACGCCACCCGTCTCATCGGAGTCACCTAGTGCAG”, the binding signal is 3670 fluorescence intensity (a.u.).

“CTGACAGCTTTTAGTTCACAAATATCAGTAAGATTTCCCTCGGAGTCACCTAGTGCAG”: the binding signal was 43200 fluorescence intensity (a.u.).

“AAGAGAAAATTCAAGAAATATCATTACCAAAGTCCAAGAACGGAGTCACCTAGTGCAG”: the binding signal is 52800 fluorescence intensity (a.u.).

Turning to “CTATACTATTAATATATGGTCTCATCTGTCATACATATATCGGAGTCACCTAGTGCAG”, the binding signal was 3830 fluorescence intensity (a.u.).

Regarding “GACAACCGAACACGTCGAGCCAGCGAATGATGAAACCCCACGGAGTCACCTAGTGCAG”, the binding signal is 31800 fluorescence intensity (a.u.).

As to “CCATCGCCGCCGCCCTCTTCTTCTTCTTCTTGCGAAGCAACGGAGTCACCTAGTGCAG”, the binding signal is 19100 fluorescence intensity (a.u.).

As for “CACCCGCACCCGCCCGCACGGCCGCGCCCGCGTCACCACCCGGAGTCACCTAGTGCAG”, the binding signal is 6150 fluorescence intensity (a.u.).

Turning to “TGTATGTCGGGTTGTCGATGATCAAGCCAGTGACACGCTTCGGAGTCACCTAGTGCAG”, the binding signal was 4000 fluorescence intensity (a.u.).

Consider “TCACTGCGTGCATGTATGTACGTGGATTGTCCAATTACAACGGAGTCACCTAGTGCAG”, for which the binding signal is 3300 fluorescence intensity (a.u.).

Regarding “AAAATTTATTCATCCATCGTCATAATTTTAATTATATGCACGGAGTCACCTAGTGCAG”, the binding signal was 4150 fluorescence intensity (a.u.).

In the case of “CTTATTATGGTTATATGTGCAGGTATGGAGTAATAACTGACGGAGTCACCTAGTGCAG”, the binding signal was 46400 fluorescence intensity (a.u.).

Regarding “CTAGACGCCGGCGACGACGAGGGTGGTTGGGTTGTGGATACGGAGTCACCTAGTGCAG”, the binding signal was 3740 fluorescence intensity (a.u.).

Regarding “GGAGAAACAATATTCGTCATACATTTTGAACCAGATCAAGCGGAGTCACCTAGTGCAG”, the binding signal is 31700 fluorescence intensity (a.u.).

For “GTTGTCAAATGAGTCAATTAGATATTTCCAACCCACACTACGGAGTCACCTAGTGCAG”, the binding signal is 4900 fluorescence intensity (a.u.).

As for “AAATTTGATCCTCGCACACCAGCTCAGCTACAGATGACATCGGAGTCACCTAGTGCAG”, the binding signal is 4230 fluorescence intensity (a.u.).

Consider “ACCCAAAGCCACCCGCAACAACCGACGACGACGACGACCGCGGAGTCACCTAGTGCAG”, for which the binding signal is 24100 fluorescence intensity (a.u.).

As to “AGTTTCCGAGAGCGAGCGAGAGAGAGAGAGAGAGAGAGAGCGGAGTCACCTAGTGCAG”, the binding signal is 3220 fluorescence intensity (a.u.).

For “GCAGAGTTCAGAATTTGTTCAGTTTAGGTGCTTCTGTAATCGGAGTCACCTAGTGCAG”, the binding signal was 55600 fluorescence intensity (a.u.).

For the sequence “AACACCAATCACCACGTACGCCGACCAACCCCATCCACCCCGGAGTCACCTAGTGCAG”, the binding signal was 6870 fluorescence intensity (a.u.).

Regarding “GGAGAGCTCCGGGAAGACGCGCGCTGACGCGGCCTCCCTGCGGAGTCACCTAGTGCAG”, the binding signal was 8860 fluorescence intensity (a.u.).

In the case of “GATGAGATGAGGGAGATACCATCAGACTTGCACCAGATGGCGGAGTCACCTAGTGCAG”, the binding signal is 3660 fluorescence intensity (a.u.).

In the case of “CCTCTAGATCCTCTATGGTACTATATGTACAGTGCTGTTTCGGAGTCACCTAGTGCAG”, the binding signal was 42900 fluorescence intensity (a.u.).

For “TTCGCTAACGCCGCGCGTCACGTAGACACGTACTACTAGCCGGAGTCACCTAGTGCAG”, the binding signal is 49600 fluorescence intensity (a.u.).

Regarding “AAACAGAGGGGAAGAGAGAGGATCGTCGTCGACGATGATGCGGAGTCACCTAGTGCAG”, the binding signal is 3200 fluorescence intensity (a.u.).

With “AAACGATAATATACCTTGTATAGTCATCCAACTCTTATTTCGGAGTCACCTAGTGCAG”, the binding signal was 3630 fluorescence intensity (a.u.).

Take “AGCGGACGCGCGGTATGGTCGATGGATGATGACACACGGTCGGAGTCACCTAGTGCAG”: the binding signal was 5210 fluorescence intensity (a.u.).

As to “TGTGTGCGTGTGTTGTGACTTATGATGTGTTTCTTAAGAACGGAGTCACCTAGTGCAG”, the binding signal was 4170 fluorescence intensity (a.u.).

Take “TCACCACCTCACTCCACTAACCAGAGAGAGAACGCAGCTACGGAGTCACCTAGTGCAG”: the binding signal was 21000 fluorescence intensity (a.u.).

For “AATGTGACCACGTCATCCCCTTCTTTCCCTTTCCCCTCTTCGGAGTCACCTAGTGCAG”, the binding signal is 33300 fluorescence intensity (a.u.).

Consider “ACAAACCAACCAACCCTCCTCGCCGCGGCCGCCGCCACCGCGGAGTCACCTAGTGCAG”, for which the binding signal is 3400 fluorescence intensity (a.u.).

On to “CAAGATGGGTCGGGTTGGGTGGGGTTACTCGCACTAGCACCGGAGTCACCTAGTGCAG”, for which the binding signal is 3160 fluorescence intensity (a.u.).

With “ATGGCGCGCCGCCACGTCACCCCGACTCGCCACGTCAGCACGGAGTCACCTAGTGCAG”, the binding signal was 65500 fluorescence intensity (a.u.).

With “CAAAAGTTTTGACGTGTCACATCGGATATACGGACACACACGGAGTCACCTAGTGCAG”, the binding signal is 10800 fluorescence intensity (a.u.).

“GCTGAGCAGGAGAGGGGCGCCGATCTCCATCCGGCGAGCACGGAGTCACCTAGTGCAG”: the binding signal is 5450 fluorescence intensity (a.u.).

In the case of “AGAGCAAGGCGCCGGTGGTGCTCATCAAGCCGTCGGCGACCGGAGTCACCTAGTGCAG”, the binding signal is 63100 fluorescence intensity (a.u.).

Turning to “TTTATCAAAGCGTCATATATCAATGACCAGAGGTACAACACGGAGTCACCTAGTGCAG”, the binding signal is 3940 fluorescence intensity (a.u.).

Turning to “CGACAGCGGAACGTGAGCTCTGGGGCGACGACGGCGGCAACGGAGTCACCTAGTGCAG”, the binding signal was 46800 fluorescence intensity (a.u.).

For “GGAGGTGGGGATGGTGGGAGGTTTTGGTTTGGTAAAATAGCGGAGTCACCTAGTGCAG”, the binding signal was 4910 fluorescence intensity (a.u.).

Regarding “ACGAAACCGCACAAAAGCCGGTGAATTTTCCCGTAATTTGCGGAGTCACCTAGTGCAG”, the binding signal was 8780 fluorescence intensity (a.u.).

Consider “GTTTAATGGGTTGATGTGGCATGCTTACATATAGGTTTTACGGAGTCACCTAGTGCAG”, for which the binding signal is 5830 fluorescence intensity (a.u.).

With “CTCTGTTCACTCCACCAAACTCCTTCGATTGATCAAATGACGGAGTCACCTAGTGCAG”, the binding signal is 47200 fluorescence intensity (a.u.).
